Results filed as inconclusive are left out. Calls of active or inactive are those of the source. Calls follow the shape of the dose curve; as a rule, active = well fitted curve in the direction sought with a large enough effect; inconclusive = small, poorly fitted or top-dose-only effect, or another doubt; inactive = no such curve, though single readings can be large; an effect the other way counts as inactive or inconclusive.
Tests used:
[1] = qHTS of pediatric cancer cell lines to identify multiple opportunities for drug repurposing: Primary screen for Rh30 cells (AID 1347107); also: series mostly up to about 46 µM; nearly all actives have a fitted effect of over 75% in size
Method in brief: (§1)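 Cells (500-1,000/well) in growth media were settled 5 h at 37 degrees C, then given compounds for 48 h. Viability was read as CellTiter-Glo luminescence. Primary runs used MIPE at 11 points (0.78 nM-46 µM) and NPC at 8 points (0.59 nM-46 µM); follow-ups used 11 points.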

[2] = qHTS of pediatric cancer cell lines to identify multiple opportunities for drug repurposing: Primary screen for Rh41 cells (AID 1347108);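 also: series mostly up to about 46 µM; luminescence drop marks cytotoxic hits; nearly all actives have a fitted effect of over 70% in size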
Method in brief: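 Cells seeded at 500-1,000 cells/well in growth media, rested 5 hours at 37 degrees C, 5% CO2, then dosed; MIPE compounds at 11-point (from 0.78 nM) and NPC at 8-point (from 0.59 nM) final concentrations. Viability by CellTiter-Glo luminescence after 48 hours.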

[3] = qHTS of pediatric cancer cell lines to identify multiple opportunities for drug repurposing: Confirmatory screen for BT-12 cells (AID 1347112); also: nearly all actives have a fitted effect of over 55% in size
Method in brief: as §1

[4] = qHTS of pediatric cancer cell lines to identify multiple opportunities for drug repurposing: Confirmatory screen for LAN-5 cells (AID 1347113); also: nearly all actives have a fitted effect of over 65% in size
Method in brief: as §1

[5] = qHTS of pediatric cancer cell lines to identify multiple opportunities for drug repurposing: Confirmatory screen for DAOY cells (AID 1347114); also: nearly all actives have a fitted effect of over 65% in size
Method in brief: (§2)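 Viability measured as metabolically active cells via CellTiter-Glo luminescence following 48 hours of compound exposure, 11-point dilutions in confirmatory testing. 500-1,000 cells/well plated 5 hours before dosing; controls were DMSO and 2.3 µM bortezomib.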

[6] = qHTS of pediatric cancer cell lines to identify multiple opportunities for drug repurposing: Confirmatory screen for NB-EBc1 cells (AID 1347115);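 also: cells exposed to compound for 48 h before the viability read; nearly all actives have a fitted effect of over 45% in size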; also: potency is read from the fitted curve at half-maximal effect
Method in brief: as §1

[7] = qHTS of pediatric cancer cell lines to identify multiple opportunities for drug repurposing: Confirmatory screen for SJ-GBM2 cells (AID 1347116); also: nearly all actives have a fitted effect of over 60% in size
Method in brief: as §2

[8] = qHTS of pediatric cancer cell lines to identify multiple opportunities for drug repurposing: Confirmatory screen for TC32 cells (AID 1347118);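 also: cells exposed to compound for 48 h before the read; nearly all actives have a fitted effect of over 65% in size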; also: potency is read from the fitted curve at half-maximal effect
Method in brief: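 Luminescent CellTiter-Glo read-out of metabolically active TC32 cells after 48 h compound exposure. Primary: MIPE 11-point, 0.78 nM–46 µM; NPC 8-point, 0.59 nM–46 µM. Confirmatory: 11-point dilutions.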

[9] = qHTS of pediatric cancer cell lines to identify multiple opportunities for drug repurposing: Confirmatory screen for MG 63 (6-TG R) cells (AID 1347119); also: potency is read from the fitted curve at half-maximal effect; nearly all actives have a fitted effect of over 55% in size
Method in brief: as §1

[10] = qHTS of pediatric cancer cell lines to identify multiple opportunities for drug repurposing: Confirmatory screen for Rh41 cells (AID 1347123); also: nearly all actives have a fitted effect of over 60% in size
Method in brief: as §1

[11] = qHTS of pediatric cancer cell lines to identify multiple opportunities for drug repurposing: Confirmatory screen for RD cells (AID 1347124);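 also: cells exposed to compound for 48 h before viability readout; nearly all actives have a fitted effect of over 65% in size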
Method in brief: as §1

[12] = qHTS of pediatric cancer cell lines to identify multiple opportunities for drug repurposing: Confirmatory screen for Rh18 cells (AID 1347125); also: nearly all actives have a fitted effect of over 55% in size; also: potency is read from the fitted curve at half-maximal effect
Method in brief: as §1

[13] = qHTS of pediatric cancer cell lines to identify multiple opportunities for drug repurposing: Confirmatory screen for Rh30 cells (AID 1347126); also: nearly all actives have a fitted effect of over 55% in size
Method in brief: as §1

[14] = qHTS of pediatric cancer cell lines to identify multiple opportunities for drug repurposing: Confirmatory screen for A673 cells (AID 1347110)
Method in brief: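 Viability was read as ATP luminescence (CellTiter-Glo) after 48 h of compound exposure at 37 C in A673 cells seeded at 500-1,000/well. Titrations reached 46 uM final, with 11 points in the confirmatory screen. Concentration-response curves were fitted directly.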

[15] = qHTS of pediatric cancer cell lines to identify multiple opportunities for drug repurposing: Confirmatory screen for SK-N-MC cells (AID 1347111);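 also: cells exposed to compound for 48 h before the readout; nearly all actives have a fitted effect of over 70% in size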; also: potency is read from the fitted curve at half-maximal effect
Method in brief: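 Metabolically active cells were quantified by ATP-dependent luminescence (CellTiter-Glo, 15 min at room temperature) following 48 h treatment. Cells had been plated at 500-1,000 per well and settled for 5 h beforehand.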

[16] = qHTS of pediatric cancer cell lines to identify multiple opportunities for drug repurposing: Confirmatory screen for BT-37 cells (AID 1347117); also: nearly all actives have a fitted effect of over 55% in size
Method in brief: as §1

[17] = qHTS of pediatric cancer cell lines to identify multiple opportunities for drug repurposing: Confirmatory screen for OHS-50 cells (AID 1347128)
Method in brief: as §1

Measured: Potency

CC(=O)Oc1ccc(C(c2ccc(OC(C)=O)cc2)c2ccccn2)cc1
inactive: [1] | [2] | [3] | [4] | [5] | [6] | [7] | [10] | [11] | [12] | [13]
active: [8] 6.57 µM | [9] 1.17 µM

Cc1c(N(C)CS(=O)(=O)O)c(=O)n(-c2ccccc2)n1C
inactive: [1] | [2]

C[C@@H]1C[C@H]2[C@@H]3C[C@H](F)C4=CC(=O)C(Cl)=C[C@]4(C)[C@@]3(F)[C@@H](O)C[C@]2(C)[C@@]1(O)C(=O)CO
inactive: [1] | [2] | [14] | [5] | [10]
active: [12] 26.1 µM

CNCC[C@@H](Oc1ccccc1C)c1ccccc1
inactive: [1] | [2]

CCCC(=O)O[C@]1(C(=O)CO)CC[C@H]2[C@@H]3CCC4=CC(=O)CC[C@]4(C)[C@H]3[C@@H](O)C[C@@]21C
inactive: [1] | [2] | [14] | [15] | [3] | [5] | [6] | [7] | [16] | [8] | [11] | [12] | [13] | [17]

O=C1OC(c2ccc(O)cc2)(c2ccc(O)cc2)c2ccccc21
inactive: [1] | [2]

CCN(CC)C(=O)/C(C#N)=C/c1cc(O)c(O)c([N+](=O)[O-])c1
inactive: [1] | [2]

CCCOC(C(=O)OC1CCN(C)CC1)(c1ccccc1)c1ccccc1
inactive: [1] | [2]

CCCN1CCCC[C@H]1C(=O)Nc1c(C)cccc1C
inactive: [1] | [2]

Clc1ccc2c(c1)CCc1cccnc1C2=C1CCNCC1
inactive: [1] | [2]

CN(C)/N=N/c1nc[nH]c1C(N)=O
inactive: [1] | [14] | [3] | [5] | [16] | [10] | [11] | [12] | [13]
active: [15] 9.27 µM | [6] 18.5 µM | [8] 23.3 µM | [9] 0.369 µM

C[C@H](O)C(=O)Nc1c(I)c(C(=O)NC(CO)CO)c(I)c(C(=O)NC(CO)CO)c1I
inactive: [2]

From PubChem BioAssay (NCATS)
